Hit rate of the full screen: of about 96,000 compounds, about 20,000 (21%) were called active. A selection follows. Values without a mark were called inactive.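 The calls were made as follows: active = CYP2C19 inhibition above a set limit at 5 µM in the primary screen (cut at about 50% in these data); inactive = the rest.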
target: Cytochrome P450 2C19 (Homo sapiens) (UniProt P33261); assay: blockers of cytochrome P450 2C19 activity – biochemical, luminescence, ADME assay, primary screen (AID 778); conditions: CYP2C19 Supersomes, luciferin-H EGE luminescence, 30 min; at 5 µM; active compounds read high;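 also: plate controls were negative control wells for no effect and 2.5 mM tranylcypromine positive control for full effect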
Sequence (P33261 whole entry, looked up): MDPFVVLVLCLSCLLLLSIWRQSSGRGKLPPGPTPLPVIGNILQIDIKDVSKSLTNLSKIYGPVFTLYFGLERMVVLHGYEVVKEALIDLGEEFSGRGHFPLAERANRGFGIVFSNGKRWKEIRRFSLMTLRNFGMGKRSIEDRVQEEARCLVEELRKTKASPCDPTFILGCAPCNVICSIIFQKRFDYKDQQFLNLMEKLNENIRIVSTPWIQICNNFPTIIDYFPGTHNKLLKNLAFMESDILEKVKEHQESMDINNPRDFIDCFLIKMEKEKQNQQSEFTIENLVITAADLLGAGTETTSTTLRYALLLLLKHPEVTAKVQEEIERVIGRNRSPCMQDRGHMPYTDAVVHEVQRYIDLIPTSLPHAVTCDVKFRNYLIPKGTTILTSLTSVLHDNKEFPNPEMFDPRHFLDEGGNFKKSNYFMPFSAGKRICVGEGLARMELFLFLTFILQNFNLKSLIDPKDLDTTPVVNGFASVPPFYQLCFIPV

| SMILES | inhibition |
| --- | --- |
| Cc1ccnc(N2CCN(C(=O)CSc3nc4ccccc4nc3N3CCCCC3)CC2)c1 | 79.1% (active) |
| O=C(O)c1ccc(F)c(S(=O)(=O)Nc2ccccc2)c1 | 7.1% |
| Cc1oc(-c2ccccc2F)nc1CS(=O)(=O)CC(=O)NCCCN(C)C1CCCCC1 | -10.6% |
| Cc1ccc(S(=O)(=O)N2CCC(C(=O)N[C@@H](C)C(=O)NCc3ccccc3)CC2)cc1 | 6% |
| Cc1c(C)c2cc3c4c(oc3c(C)c2oc1=O)CCCC4 | -0.1% |
| CCOc1cc(NC(=O)c2ccco2)c(OCC)cc1NC(=O)COc1ccccc1 | 24.6% |
| NS(=O)(=O)c1ccc(Nc2nc(-c3ccccc3)cs2)cc1 | 28.5% |
| CCOc1ccccc1NC(=O)CCN1CCN(S(=O)(=O)c2ccc(OC)cc2)CC1 | 68.5% (active) |
| CCOC(=O)c1cc2c(n(-c3ccc(C)cc3)c1=O)CCCC2=O | 5.6% |
| CCc1nnc(NC(=O)CCC(=O)NCc2ccccc2OC)s1 | -8% |
| CCS(=O)(=O)N1CCN(C(=O)c2cccs2)CC1 | 56.5% (active) |
| CCOc1ccccc1Nc1nnc(SCc2ccc(C(=O)OC)o2)s1 | 43% |
| CC1=CC(C)(C)N(C(=O)CSc2nnc(-c3ccccc3)o2)c2ccc(C)cc21 | 25.2% |
| O=C(CSc1nc2ccccc2o1)N1CCN(c2ccc(Cl)cc2)CC1 | 4.3% |
| CSc1ccc(S(=O)(=O)NCc2ccc(Cl)cc2)cc1 | 78.2% (active) |
| Cn1c(=O)cc(OCCCC(=O)N2CCN(c3ccccn3)CC2)c2ccccc21 | 30.2% |
| O=C(CCSc1ccccc1)NCCSc1ccccn1 | 71% (active) |
| C=C(C)C(=O)Nc1cccc(C(C)=O)c1 | -1.5% |
| N#Cc1c(N)nc2c3c(sc(=N)c2c1N)NC(=O)CC3c1ccccc1Cl (centres undefined) | -0.8% |
| COc1ccc(N2CCN(C(=O)CSc3ncnc4c3cnn4-c3ccc(OC)cc3)CC2)cc1 | 5.1% |
| CCOc1ccc(CNC(=O)C2CC(=O)N(C3CCCC3)C2)cc1OC (centres undefined) | -8% |
| COCCn1nnnc1C(c1ccccc1Cl)N1CCN(c2ccccc2OC)CC1 (centres undefined) | 54% (active) |
| CNC(=O)c1nnn(-c2ccccc2)c1C(=O)NC | -4% |
| CCOC(=O)N1CCN(C(=O)C2CCN(S(C)(=O)=O)CC2)CC1 | -15% |
| O=C(Oc1ccc(-c2nc(-c3ccccn3)no2)cc1)c1ccccc1 | 99.5% (active) |
| Cc1noc(C)c1CSc1nnc2ccc3ccccc3n12 | 23.4% |
| O=C(CN1C(=O)NC2(CCCCC2)C1=O)NCCC1=CCCCC1 | 8.2% |

From PubChem BioAssay AID778 (Sanford-Burnham Center for Chemical Genomics, 2007)
